Test [1] in a line: qHTS assay to identify aromatase inhibitors - cell viability counter screen (AID 743084).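 Also: cells stimulated with testosterone during compound exposure; nearly all actives have a fitted effect of over 55% in size.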 A general note: Quantitative high-throughput screening tests each substance at several concentrations.
In test [2] the target is Aryl hydrocarbon receptor (Homo sapiens) (UniProt P35869). The test is described as follows: qHTS assay to identify small molecule that activate the aryl hydrocarbon receptor (AhR) signaling pathway (AID 743085).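 Also: HG2L7.5c1 human HepG2 liver cells with stably integrated DRE-driven firefly reporter; series mostly up to about 70 µM; nearly all actives have a fitted effect of over 15% in size.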 Put shortly:
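HepG2 cells stably carrying a 20-DRE firefly luciferase reporter (HG2L7.5c1) treated with compound for 24 hr at 37C. Luciferase read by ONE-Glo luminescence, with CellTiter-Fluor viability read first.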

Test [3] is described as follows: qHTS assay to identify small molecule that activate the aryl hydrocarbon receptor (AhR) signaling pathway - cell viability counter screen (AID 743086).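 Also: HepG2 liver cells carrying the AhR DRE luciferase reporter; series mostly up to about 70 µM; nearly all actives have a fitted effect of over 45% in size.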 An outline of the steps: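 HepG2-AhR-luc (HG2L7.5c1) cells, 4000/well, treated 24 h at 37 C with compound; viability measured as CellTiter-Fluor fluorescence after 30 min in the same wells as the luciferase read.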

In test [4] the target is Peroxisome proliferator-activated receptor gamma (Homo sapiens) (UniProt P37231). The test is described as follows: qHTS assay to identify small molecule antagonists of the peroxisome proliferator-activated receptor gamma (PPARg) signaling pathway (AID 743191; calls by dose curve; also: series mostly up to about 63 µM; nearly all actives have a fitted effect of over 30% in size). An outline of the steps:
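GeneBLAzer PPARg UAS-bla HEK293H cells, 5 h post-plating, exposed to compounds 17 h at 37C. LiveBLAzer B/G FRET substrate added for 1 h at room temperature; beta-lactamase reporter read by fluorescence intensity.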

Test [5] is described as follows: qHTS assay to identify small molecule antagonists of the peroxisome proliferator-activated receptor gamma (PPARg) signaling pathway - cell viability counter screen (AID 743194). Also: nearly all actives have a fitted effect of over 55% in size. Conditions: Potency: co-treated with 50 nM rosiglitazone. An outline of the steps:
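Cytotoxicity counter screen in PPARg-bla HEK293H cells, same wells as reporter assay. Compounds plus 50 nM rosiglitazone (final) for 17 h at 37 C, then viability read by CellTiter-Glo luminescence.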

Test [6] can be described thus: qHTS assay for small molecule agonists of the antioxidant response element (ARE) signaling pathway (AID 743202; active = well fitted activation curve with a large enough effect in the signal ratio in the repeat runs, not every such curve was filed as active; the % refers to the signal ratio; also: potency is read from the fitted curve at half-maximal effect). Put shortly:
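ARE-bla HepG2 cells (beta-lactamase reporter under the antioxidant response element), plated 5 hours, then exposed to compounds 16 hours at 37 C. LiveBLAzer B/G FRET substrate added for 2 hours at room temperature; fluorescence intensity read.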

Test [7] is described as follows: qHTS assay for small molecule agonists of the antioxidant response element (ARE) signaling pathway - cell viability counter screen (AID 743203; calls by dose curve; also: nearly all actives have a fitted effect of over 55% in size). Put shortly: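 CellSensor ARE-bla HepG2 cells, 2,000 per well, rested 5 hrs at 37C/5% CO2, then exposed to compound in DMSO for 16 hrs; viability read as CellTiter-Glo luminescence after 30 min at room temperature, in the reporter wells.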

A short description of test [8]: qHTS assay for small molecule activators of the heat shock response signaling pathway - cell viability counter screen (AID 743209). Also: nearly all actives have a fitted effect of over 50% in size. An outline of the steps:
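CellSensor HSE-bla HeLa cells, plated overnight at 37 C/5% CO2, were exposed to compounds in DMSO for 5 h at 37 C. Viability was then read in the same wells by CellTiter-Glo luminescence after 30 min at room temperature.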

Test [9] in a line: qHTS assay for small molecule activators of the heat shock response signaling pathway (AID 743210; active = well fitted activation curve with a large enough effect in the signal ratio in the repeat runs, with a control signal flat, not every such curve was filed as active; the % refers to the signal ratio; also: series mostly up to about 63 µM). An outline of the steps:
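HSE-bla HeLa cells (beta-lactamase reporter under heat shock response elements), plated overnight, then exposed to compounds 5 h at 37 C; LiveBLAzer B/G FRET substrate added, 2.5 h at room temperature, fluorescence intensity read.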

The nature of test [10]: qHTS assay to identify small molecule agonists of the peroxisome proliferator-activated receptor delta (PPARd) signaling pathway - cell viability counter screen (AID 743211). Also: nearly all actives have a fitted effect of over 55% in size. Put shortly:
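PPARd-bla HEK293H cells (3000/well) were pre-incubated 5 h at 37 C, then exposed to compound for 17 h at 37 C. After 2 h with LiveBLAzer substrate, CellTiter-Glo was added to the same wells; luminescence read after 30 min at room temperature.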

A short description of test [11]: qHTS assay to identify small molecule antagonists of the peroxisome proliferator-activated receptor delta (PPARd) signaling pathway - cell viability counter screen (AID 743213). Also: nearly all actives have a fitted effect of over 50% in size. An outline of the steps: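 HEK293H cells with the PPARd UAS-bla reporter, co-treated 17 h at 37 C with compounds and L165041 (300 nM final), were lysed with CellTiter-Glo. Luminescence indicated viable cell content.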

Test [12] has as its target Bile acid receptor (Homo sapiens) (UniProt Q96RI1). The test is described as follows: qHTS assay to identify small molecule antagonists of the farnesoid-X-receptor (FXR) signaling pathway (AID 743217; active = well fitted inhibition curve with a large enough effect in the signal ratio in the repeat runs, not every such curve was filed as active; the % refers to the signal ratio). An outline of the steps: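 FXR-UAS-bla HEK 293T cells pre-incubated 5 h at 37 °C, then exposed to compounds with chenodeoxycholic acid (50 uM final) for 16 h at 37 °C. Beta-lactamase reporter read by LiveBLAzer B/G FRET substrate fluorescence after 2 h at room temperature.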

The nature of test [13]: qHTS assay to identify small molecule antagonists of the farnesoid-X-receptor (FXR) signaling pathway - cell viability counter screen (AID 743221; active = well fitted cell-killing curve with a large enough effect in the repeat runs, not every such curve was filed as active; also: nearly all actives have a fitted effect of over 50% in size). An outline of the steps: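 GeneBLAzer FXR-UAS-bla HEK 293T cells, compound plus chenodeoxycholic acid (50 uM final), 16 h at 37 C. CellTiter-Glo added to the same wells after the beta-lactamase read; luminescence read after 30 min at room temperature as viability.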

Test [14] addresses Vitamin D3 receptor (Homo sapiens) (UniProt P11473). The test is described as follows: qHTS assay to identify small molecule agonists of the vitamin D receptor (VDR) signaling pathway (AID 743222; calls by dose curve). An outline of the steps: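 VDR-bla cells were plated 4 h at 37C/5% CO2, then exposed to compounds in DMSO for 16 h. After LiveBLAzer B/G FRET substrate addition and 2 h at room temperature, beta-lactamase reporter fluorescence was read.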

Test [15] can be described thus: qHTS assay to identify small molecule agonists of the farnesoid-X-receptor (FXR) signaling pathway - cell viability counter screen (AID 743218). Also: nearly all actives have a fitted effect of over 45% in size. Put shortly:
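FXR-UAS-bla HEK 293T cells, plated 5 h at 37 C, were exposed to compounds for 16 h at 37 C. CellTiter-Glo was then added to the same wells as the bla readout; luminescence read after 30 min at room temperature.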

Test [16] deals with Vitamin D3 receptor (Homo sapiens) (UniProt P11473). The test is described as follows: qHTS assay to identify small molecule antagonists of the vitamin D receptor (VDR) signaling pathway (AID 743223; active = well fitted inhibition curve with a large enough effect in the signal ratio in the repeat runs, not every such curve was filed as active; the % refers to the signal ratio). An outline of the steps:
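VDR-bla cells were treated with compound plus 3 nM final 1alpha,25-dihydroxyvitamin D3 for 16 h at 37C. Beta-lactamase reporter read by B/G FRET substrate fluorescence after 2 h at room temperature. qHTS format.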

In test [17] the target is Peroxisome proliferator-activated receptor delta (Homo sapiens) (UniProt Q03181). The test can be described thus: qHTS assay to identify small molecule agonists of the peroxisome proliferator-activated receptor delta (PPARd) signaling pathway (AID 743212; calls by dose curve). An outline of the steps: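 GeneBLAzer UAS-bla HEK293H cells carrying a PPARδ construct were exposed to compounds at 37 °C. Beta-lactamase activity was read by FRET fluorescence after 2 h at room temperature with LiveBLAzer B/G substrate.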
Chain of Peroxisome proliferator-activated receptor delta (Homo sapiens) (Q03181 whole entry, looked up): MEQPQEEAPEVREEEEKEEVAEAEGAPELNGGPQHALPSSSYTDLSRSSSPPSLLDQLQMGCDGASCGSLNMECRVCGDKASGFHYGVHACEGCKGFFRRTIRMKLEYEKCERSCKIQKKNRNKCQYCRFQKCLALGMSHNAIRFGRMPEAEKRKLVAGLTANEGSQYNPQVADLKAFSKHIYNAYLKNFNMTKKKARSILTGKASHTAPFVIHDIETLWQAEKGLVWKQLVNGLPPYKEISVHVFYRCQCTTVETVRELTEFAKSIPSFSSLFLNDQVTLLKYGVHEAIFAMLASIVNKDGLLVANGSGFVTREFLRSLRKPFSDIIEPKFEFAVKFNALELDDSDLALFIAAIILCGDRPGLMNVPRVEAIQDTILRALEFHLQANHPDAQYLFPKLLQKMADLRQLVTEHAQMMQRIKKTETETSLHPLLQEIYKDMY

For test [18] the target is unchanged. The test is described as follows: qHTS assay to identify small molecule antagonists of the peroxisome proliferator-activated receptor delta (PPARd) signaling pathway (AID 743215; active = well fitted inhibition curve with a large enough effect in the signal ratio in the repeat runs, not every such curve was filed as active; the % refers to the signal ratio;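 also: cells stimulated with agonist L165041 at 300 nM final during compound exposure; series mostly up to about 62 µM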). Put shortly: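 PPARd UAS-bla HEK293H cells were pre-incubated 5 h at 37 C, then given test compounds in DMSO plus agonist L165041 (300 nM final). After 17 h at 37 C, beta-lactamase FRET substrate was added; fluorescence read after 2 h at room temperature.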

In test [19] the target is Bile acid receptor (Homo sapiens) (UniProt Q96RI1). The test can be described thus: qHTS assay to identify small molecule agonists of the farnesoid-X-receptor (FXR) signaling pathway (AID 743220; active = well fitted activation curve with a large enough effect in the signal ratio in the repeat runs, not every such curve was filed as active; the % refers to the signal ratio). An outline of the steps:
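Beta-lactamase reporter under UAS control in GeneBLAzer FXR HEK 293T cells (5000/well) measured with LiveBLAzer FRET substrate after 2 h at room temperature. Compound exposure lasted 16 h at 37C.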

Each structure is given as a SMILES string. Inconclusive results are not listed. Activity calls are given as the source filed them. Unless noted, calls follow the shape of the dose curve; as a rule, active = well fitted curve in the direction sought with a large enough effect in the repeat runs; inconclusive = weak or mixed curves; inactive = no such curve, though single readings can be large; an effect the other way counts as inactive or inconclusive.

Chain of Aryl hydrocarbon receptor (Homo sapiens) (P35869 whole entry, looked up): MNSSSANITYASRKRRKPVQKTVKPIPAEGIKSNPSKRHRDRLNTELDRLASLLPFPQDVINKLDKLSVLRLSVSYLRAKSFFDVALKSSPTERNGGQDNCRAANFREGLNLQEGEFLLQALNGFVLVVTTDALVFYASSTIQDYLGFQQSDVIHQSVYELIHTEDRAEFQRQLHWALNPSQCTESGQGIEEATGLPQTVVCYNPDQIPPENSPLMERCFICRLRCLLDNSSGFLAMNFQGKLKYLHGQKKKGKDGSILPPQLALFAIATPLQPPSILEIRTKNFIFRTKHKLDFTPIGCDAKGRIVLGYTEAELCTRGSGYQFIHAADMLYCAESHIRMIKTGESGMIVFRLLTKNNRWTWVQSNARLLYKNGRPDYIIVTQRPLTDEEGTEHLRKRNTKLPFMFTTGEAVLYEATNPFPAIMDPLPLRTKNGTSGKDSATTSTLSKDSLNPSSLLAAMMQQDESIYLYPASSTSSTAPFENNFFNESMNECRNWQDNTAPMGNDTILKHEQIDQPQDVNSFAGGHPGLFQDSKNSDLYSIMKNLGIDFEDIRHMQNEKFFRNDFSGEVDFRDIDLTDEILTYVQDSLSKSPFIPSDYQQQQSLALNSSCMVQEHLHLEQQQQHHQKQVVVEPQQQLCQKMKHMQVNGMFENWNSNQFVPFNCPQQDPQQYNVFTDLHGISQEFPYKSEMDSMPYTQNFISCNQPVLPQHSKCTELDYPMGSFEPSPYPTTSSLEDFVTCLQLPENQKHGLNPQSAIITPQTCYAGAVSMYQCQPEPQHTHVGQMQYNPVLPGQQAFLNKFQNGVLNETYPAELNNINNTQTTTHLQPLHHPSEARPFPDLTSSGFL
Chain of Bile acid receptor (Homo sapiens) (Q96RI1 whole entry, looked up): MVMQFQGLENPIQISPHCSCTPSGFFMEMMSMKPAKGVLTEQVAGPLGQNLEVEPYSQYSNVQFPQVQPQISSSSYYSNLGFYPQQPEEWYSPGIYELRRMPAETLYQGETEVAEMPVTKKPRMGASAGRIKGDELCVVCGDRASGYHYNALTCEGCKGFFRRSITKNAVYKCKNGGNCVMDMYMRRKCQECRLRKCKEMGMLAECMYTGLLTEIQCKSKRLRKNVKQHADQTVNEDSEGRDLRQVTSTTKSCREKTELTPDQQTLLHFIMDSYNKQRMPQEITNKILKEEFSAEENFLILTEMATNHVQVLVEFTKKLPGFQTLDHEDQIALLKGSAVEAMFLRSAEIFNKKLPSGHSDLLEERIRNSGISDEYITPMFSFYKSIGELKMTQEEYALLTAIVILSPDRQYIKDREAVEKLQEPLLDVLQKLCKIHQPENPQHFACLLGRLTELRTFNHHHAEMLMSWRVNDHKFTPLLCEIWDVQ
Chain of Peroxisome proliferator-activated receptor gamma (Homo sapiens) (P37231 whole entry, looked up): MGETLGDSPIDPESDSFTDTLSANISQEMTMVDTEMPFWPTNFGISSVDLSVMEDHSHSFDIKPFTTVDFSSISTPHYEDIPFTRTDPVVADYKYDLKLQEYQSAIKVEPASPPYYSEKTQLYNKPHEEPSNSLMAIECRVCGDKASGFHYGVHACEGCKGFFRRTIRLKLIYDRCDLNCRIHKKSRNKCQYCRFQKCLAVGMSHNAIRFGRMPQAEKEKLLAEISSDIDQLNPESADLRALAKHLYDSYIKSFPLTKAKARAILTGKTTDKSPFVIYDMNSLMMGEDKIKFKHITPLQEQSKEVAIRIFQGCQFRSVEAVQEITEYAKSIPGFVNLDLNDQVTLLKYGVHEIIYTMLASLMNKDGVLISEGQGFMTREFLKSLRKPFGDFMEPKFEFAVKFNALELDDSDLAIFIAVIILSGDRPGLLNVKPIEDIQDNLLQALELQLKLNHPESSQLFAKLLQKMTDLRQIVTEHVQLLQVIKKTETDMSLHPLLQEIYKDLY
Chain of Vitamin D3 receptor (Homo sapiens) (P11473 whole entry, looked up): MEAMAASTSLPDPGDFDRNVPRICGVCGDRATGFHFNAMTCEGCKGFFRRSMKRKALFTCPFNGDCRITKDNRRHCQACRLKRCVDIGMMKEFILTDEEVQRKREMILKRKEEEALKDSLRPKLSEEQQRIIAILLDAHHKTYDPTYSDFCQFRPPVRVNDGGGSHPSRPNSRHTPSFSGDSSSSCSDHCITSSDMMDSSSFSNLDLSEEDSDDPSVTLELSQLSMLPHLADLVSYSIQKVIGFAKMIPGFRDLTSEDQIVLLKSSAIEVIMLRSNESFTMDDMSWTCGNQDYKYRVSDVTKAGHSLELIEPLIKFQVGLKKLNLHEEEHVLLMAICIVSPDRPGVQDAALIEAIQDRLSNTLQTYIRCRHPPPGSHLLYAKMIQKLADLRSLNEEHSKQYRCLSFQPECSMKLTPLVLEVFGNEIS

Take `CN(C)CCc1ccc(O)cc1`: the Potency entry in [1], in test [2], in test [4], in [5], in [6] and in test [7] was “inactive” in each case. Also, the Potency entry in [8], in [10] and in test [12] was “inactive” throughout. The result in [3], in test [9], in test [11], in test [13] and in [14] was inactive.

Regarding `CC1CN1P(=O)(N1CC1C)N1CC1C` (centres undefined), the Potency entry in test [1], in test [2], in [4], in test [5], in test [7] and in [8] was “inactive” throughout. The Potency entry in [10] and in [15] was “inactive” in each case. The molecule was classed as inactive in test [3], in [9], in [11], in test [13], in test [14] and in test [16].

Turning to `C#C[C@]1(O)C=C[C@H]2[C@@H]3CCC4=CC(=O)CC[C@@H]4[C@H]3CC[C@@]21CC`, the Potency result in [1], in test [2], in test [5], in test [7], in [8] and in test [10] was “inactive” each time. Moreover, the Potency entry in [15] was “inactive”. In addition, the call in test [3], in test [9], in test [17], in test [11], in test [13] and in test [14] was inactive.

As to `CNC(=O)Oc1cccc(C(C)C)c1`, the Potency result in test [1], in test [2], in test [5], in [6], in test [7] and in [8] was “inactive” in each case. Also, the Potency entry in [10] and in test [15] was “inactive” in each case. For the same molecule, the outcome in test [3], in [9], in test [11], in [13], in [14] and in test [16] was inactive.

On to `CNC(=O)Oc1ccc(N(C)C)c(C)c1`, for which the Potency entry in test [1], in test [2], in [5], in test [7], in test [8] and in test [10] was “inactive” each time. Further, the Potency entry in test [12] and in [15] was “inactive” in each case. The call in test [3], in [9], in test [17], in test [11], in [18] and in [19] was inactive. The call in test [13] was inactive.

With `CC(C)CC(N(C)C)C1(c2ccc(Cl)cc2)CCC1` (centres undefined), the Potency entry in test [1], in [2], in [5], in test [6], in test [7] and in test [8] was “inactive” in each case. Besides, the Potency entry in test [10], in [12] and in test [15] was “inactive” each time. In addition, the result in test [3], in test [11], in test [18], in test [19], in [13] and in test [14] was inactive. For the same molecule, in test [16], the molecule was called inactive.

With `OCCSCSCCO`, the Potency result in test [1], in test [2], in [4], in test [5], in test [6] and in test [7] was “inactive” each time. In addition, the Potency entry in test [8], in test [10] and in test [15] was “inactive” each time. Further, the result in test [3], in test [9], in test [17], in [11], in test [18] and in test [13] was inactive. Also, the call in test [14] and in test [16] was inactive.

Regarding `CC1CCCCC1NC(=O)Nc1ccccc1` (centres undefined), the Potency entry in test [1], in [2], in test [5], in test [6], in test [7] and in [8] was “inactive” throughout. Further, the Potency result in test [10], in test [12] and in test [15] was “inactive” throughout. Also, the result in [3], in test [9], in test [17], in test [11], in test [18] and in test [19] was inactive. For the same molecule, the molecule was classed as inactive in [13], in test [14] and in test [16].

With `CCCSC(=O)N(CCC)CCC`, the Potency result in test [1], in [2], in test [5], in test [7], in test [8] and in [10] was “inactive” each time. Moreover, in test [15], the Potency entry was “inactive”. Besides, the molecule was classed as inactive in test [3], in test [9], in test [17], in test [11], in test [18] and in test [13]. Moreover, the molecule was classed as inactive in test [14].

With `O=C(Oc1ccc(Br)cc1)N1CCN2CCC1CC2`, the Potency entry in test [1], in test [2], in test [4], in test [5], in test [7] and in [8] was “inactive” in each case. In addition, the Potency entry in test [10] and in test [15] was “inactive” each time. The molecule was classed as inactive in test [3], in test [9], in test [17], in test [11], in [18] and in [13]. The call in test [14] and in test [16] was inactive.

As to `CCS(=O)(=O)CCSP(=O)(OC)OC`, the Potency result in test [1], in test [2], in [5], in [7], in test [8] and in test [15] was “inactive” in each case. Also, the outcome in test [3], in test [9], in test [17], in test [11], in [13] and in [14] was inactive. In addition, the Potency in test [6] was 8.63 µM (active).

As to `O=C1OC(c2ccc(O)c(S(=O)(=O)O)c2)(c2ccc(O)c(S(=O)(=O)O)c2)c2c(Br)c(Br)c(Br)c(Br)c21`, the Potency result in test [1], in [2], in test [4], in test [5], in test [7] and in test [8] was “inactive” each time. For the same molecule, the Potency result in test [10] and in test [15] was “inactive” in each case. The call in test [3], in [9], in test [17], in [11], in test [18] and in test [13] was inactive. Besides, the outcome in test [14] was inactive.

The values are drawn from PubChem BioAssay (Tox21).
